Targets with a hit are over-represented here; the source holds about 8,800 in all. About 0.5% of all pairs of compound and target were hits.
Columns and labels:
Test in all cases: log2 fold change, soluble protein after heating vs DMSO (PISA); higher = thermal stabilisation; K562 lysate, 10 uM; active = over 0.2 and 3.5 SD of the protein, either way, in both replicates (recomputed)
nilotinib = compound: Cc1cn(-c2cc(NC(=O)c3ccc(C)c(Nc4nccc(-c5cccnc5)n4)c3)cc(C(F)(F)F)c2)cn1 [nilotinib]
Outline: (§1)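 Thermal stability, expressed as log-two fold change relative to solvent controls, is given from duplicates. Crude K562 extract in PBS pH 7.4 with 1 mM MgCl2, at 1 mg/mL protein, was treated with 10 μM compound for 30 min and heated in aliquots for 3 min across 48°C-58°C. After pooling, adjustment to 0.5% NP-40 at 4°C and centrifugation at 21,000xg for 90 min, supernatant protein was measured by TMTpro 16plex LC-MS/MS with channel sums equalised.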

[1] = compound: Cc1nc(Nc2n[nH]c3c2CN(C(=O)N[C@H](CN(C)C)c2ccccc2)C3(C)C)c2sccc2n1
Outline: as §1

dasatinib = compound: Cc1nc(Nc2ncc(C(=O)Nc3c(C)cccc3Cl)s2)cc(N2CCN(CCO)CC2)n1 [dasatinib]
Outline: as §1

[2] = compound: Cc1ncc(-c2ccnc(Nc3ccc(S(C)(=O)=O)cc3)n2)n1C(C)C
Outline: as §1

[3] = compound: Cn1cc(-c2ccc3c(c2)CCN3C(=O)Cc2cccc(C(F)(F)F)c2)c2c(N)ncnc21
Outline: as §1

quisinostat = compound: Cn1cc(CNCC2CCN(c3ncc(C(=O)NO)cn3)CC2)c2ccccc21 [quisinostat]
Outline: as §1

tipifarnib = compound: Cn1cncc1[C@@](N)(c1ccc(Cl)cc1)c1ccc2c(c1)c(-c1cccc(Cl)c1)cc(=O)n2C [tipifarnib]
Outline: as §1

[4] = compound: NC(=O)Nc1cc(-c2cccc(F)c2)sc1C(=O)N[C@H]1CCCNC1
Outline: as §1

[5] = compound: NC(=O)c1cnc(N[C@@H]2CCCC[C@@H]2N)nc1Nc1cccc(-n2nccn2)c1
Outline: as §1

[6] = compound: NC1(c2ccc(-c3nc4ccn5c(=O)[nH]nc5c4cc3-c3ccccc3)cc2)CCC1
Outline: as §1

Measured: log2 fold change

CDK5RAP3 isoform 4 (UniProt Q96JB5)
Sequence of UniProt Q96JB5 (Q96JB5 whole entry, looked up): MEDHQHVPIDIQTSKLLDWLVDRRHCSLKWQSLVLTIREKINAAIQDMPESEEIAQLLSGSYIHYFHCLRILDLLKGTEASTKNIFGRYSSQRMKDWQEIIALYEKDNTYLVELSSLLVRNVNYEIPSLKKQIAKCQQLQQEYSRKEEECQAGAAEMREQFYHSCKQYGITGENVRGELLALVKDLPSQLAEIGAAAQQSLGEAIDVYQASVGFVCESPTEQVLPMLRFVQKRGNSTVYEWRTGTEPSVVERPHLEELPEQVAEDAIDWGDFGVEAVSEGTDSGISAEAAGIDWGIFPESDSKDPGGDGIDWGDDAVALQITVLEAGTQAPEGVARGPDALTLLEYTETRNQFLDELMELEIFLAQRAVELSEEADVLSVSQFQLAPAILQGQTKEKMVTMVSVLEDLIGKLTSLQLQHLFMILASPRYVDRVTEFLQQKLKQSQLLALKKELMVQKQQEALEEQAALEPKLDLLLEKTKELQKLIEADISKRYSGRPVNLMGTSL
inactive: nilotinib 0.003 | [1] -0.016 | dasatinib -0.067 | [2] 0.006 | [3] 0.045 | quisinostat -0.03 | tipifarnib -0.043 | [4] 0.023 | [5] 0.026 | [6] -0.007

CARNMT1 (UniProt Q8N4J0)
inactive: nilotinib 0.019 | [1] -0.016 | dasatinib 0.003 | [2] -0.019 | [3] 0.006 | quisinostat -0.173 | tipifarnib 0.011 | [4] 0.004 | [5] 0.019 | [6] -0.023

CCDC47 (UniProt Q96A33)
inactive: nilotinib -0.012 | [1] -0.009 | dasatinib -0.016 | [2] 0.025 | [3] -0.009 | quisinostat 0.006 | tipifarnib -0.025 | [4] 0.014 | [5] 0.019 | [6] -0.023

C5orf51 (UniProt A6NDU8)
Sequence of UniProt A6NDU8 (A6NDU8 whole entry, looked up): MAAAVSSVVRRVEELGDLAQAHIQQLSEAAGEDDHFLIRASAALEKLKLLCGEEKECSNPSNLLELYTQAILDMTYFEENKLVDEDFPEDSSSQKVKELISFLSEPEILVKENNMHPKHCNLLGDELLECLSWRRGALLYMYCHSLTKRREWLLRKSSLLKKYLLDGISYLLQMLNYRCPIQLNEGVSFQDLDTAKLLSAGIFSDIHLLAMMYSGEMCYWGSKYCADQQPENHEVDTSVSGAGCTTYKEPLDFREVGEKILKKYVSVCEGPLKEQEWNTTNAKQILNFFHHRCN
inactive: nilotinib -0.061 | [1] 0.006 | dasatinib -0.029 | [2] 0.017 | [3] 0.02 | quisinostat -0.066 | tipifarnib 0.026 | [4] 0.1 | [5] 0.002 | [6] -0.023

CASP3 (UniProt P42574)
inactive: nilotinib 0.032 | [1] -0.024 | dasatinib 0.053 | [2] 0.023 | [3] 0.008 | quisinostat -0.029 | tipifarnib -0.033 | [4] 0 | [5] -0.01 | [6] 0.022

BAG4 (UniProt O95429)
inactive: nilotinib -0.154 | [1] -0.039 | dasatinib 0.027 | [2] 0.014 | [3] 0.015 | quisinostat 0.019 | tipifarnib -0.011 | [4] 0.01 | [5] 0.018 | [6] 0.038

CHD1L (UniProt Q86WJ1)
inactive: nilotinib -0.01 | [1] -0.012 | dasatinib -0.024 | [2] 0 | [3] 0.024 | quisinostat -0.114 | tipifarnib 0.032 | [4] 0.111 | [5] 0.028 | [6] -0.039

BRD3 (UniProt Q15059)
Sequence of UniProt Q15059 (Q15059 whole entry, looked up): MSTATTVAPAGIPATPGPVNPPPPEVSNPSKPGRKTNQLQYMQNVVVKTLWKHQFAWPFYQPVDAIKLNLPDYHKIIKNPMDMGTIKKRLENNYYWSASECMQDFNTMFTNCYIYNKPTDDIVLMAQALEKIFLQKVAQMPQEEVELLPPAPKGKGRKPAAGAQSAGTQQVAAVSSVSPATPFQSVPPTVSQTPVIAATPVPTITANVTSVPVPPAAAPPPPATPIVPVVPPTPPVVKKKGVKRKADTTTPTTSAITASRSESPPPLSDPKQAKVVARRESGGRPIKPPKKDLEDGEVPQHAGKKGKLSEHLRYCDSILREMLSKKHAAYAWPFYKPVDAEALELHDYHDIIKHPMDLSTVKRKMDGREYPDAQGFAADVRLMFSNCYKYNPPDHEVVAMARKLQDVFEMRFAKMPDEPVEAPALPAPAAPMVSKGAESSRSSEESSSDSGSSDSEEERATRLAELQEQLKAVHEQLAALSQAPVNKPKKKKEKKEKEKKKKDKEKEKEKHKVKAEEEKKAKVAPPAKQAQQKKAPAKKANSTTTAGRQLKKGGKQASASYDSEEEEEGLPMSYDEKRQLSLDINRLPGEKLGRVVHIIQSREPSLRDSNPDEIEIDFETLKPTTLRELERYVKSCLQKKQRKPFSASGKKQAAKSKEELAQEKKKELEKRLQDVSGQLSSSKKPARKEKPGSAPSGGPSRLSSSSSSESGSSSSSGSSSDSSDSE
inactive: nilotinib -0.069 | [1] 0.074 | dasatinib -0.011 | [2] 0.025 | [3] -0.018 | quisinostat 0.013 | tipifarnib 0.013 | [4] 0.066 | [5] -0.024 | [6] -0.185

CBFA2T3 (UniProt O75081)
inactive: nilotinib -0.018 | [1] 0.02 | dasatinib -0.026 | [2] -0.019 | [3] -0.008 | quisinostat -0.07 | tipifarnib -0.047 | [4] 0.043 | [5] 0 | [6] 0.001

BCKDK (UniProt O14874)
inactive: nilotinib 0.008 | [1] 0.001 | dasatinib 0.023 | [2] -0.061 | [3] 0.058 | quisinostat 0.094 | tipifarnib -0.058 | [4] -0.092 | [5] -0.029 | [6] 0.052

CAPN15 (UniProt O75808)
Sequence of UniProt O75808 (O75808 whole entry, looked up): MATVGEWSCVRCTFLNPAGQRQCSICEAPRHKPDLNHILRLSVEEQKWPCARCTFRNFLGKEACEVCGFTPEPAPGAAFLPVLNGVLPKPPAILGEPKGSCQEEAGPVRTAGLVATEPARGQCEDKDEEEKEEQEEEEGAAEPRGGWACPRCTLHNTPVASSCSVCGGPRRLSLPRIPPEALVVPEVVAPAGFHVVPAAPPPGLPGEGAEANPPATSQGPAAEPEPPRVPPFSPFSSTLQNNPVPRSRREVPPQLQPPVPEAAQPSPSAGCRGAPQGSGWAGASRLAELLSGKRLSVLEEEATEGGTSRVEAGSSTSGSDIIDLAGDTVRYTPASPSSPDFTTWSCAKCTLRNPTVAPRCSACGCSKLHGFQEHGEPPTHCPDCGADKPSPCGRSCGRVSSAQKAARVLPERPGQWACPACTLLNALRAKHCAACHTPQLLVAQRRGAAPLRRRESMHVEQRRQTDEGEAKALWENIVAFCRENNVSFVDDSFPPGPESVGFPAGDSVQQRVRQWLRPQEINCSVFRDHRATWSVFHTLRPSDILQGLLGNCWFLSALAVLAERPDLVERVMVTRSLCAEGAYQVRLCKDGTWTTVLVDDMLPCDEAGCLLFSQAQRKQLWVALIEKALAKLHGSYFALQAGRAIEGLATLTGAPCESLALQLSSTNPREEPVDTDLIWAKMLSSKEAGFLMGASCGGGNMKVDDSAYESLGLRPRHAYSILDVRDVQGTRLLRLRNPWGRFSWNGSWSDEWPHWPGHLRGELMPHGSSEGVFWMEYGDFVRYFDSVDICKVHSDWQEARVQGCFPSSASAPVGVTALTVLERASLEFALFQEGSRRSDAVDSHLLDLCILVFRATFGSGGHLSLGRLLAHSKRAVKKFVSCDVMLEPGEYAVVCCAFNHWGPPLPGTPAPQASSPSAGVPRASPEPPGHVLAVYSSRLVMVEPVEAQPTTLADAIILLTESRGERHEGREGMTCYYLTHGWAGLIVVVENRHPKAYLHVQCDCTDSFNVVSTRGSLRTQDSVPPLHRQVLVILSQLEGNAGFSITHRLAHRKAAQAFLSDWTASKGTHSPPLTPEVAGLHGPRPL
inactive: nilotinib 0.018 | [1] -0.045 | dasatinib -0.124 | [2] 0.014 | [3] 0.007 | quisinostat 0 | tipifarnib 0.04 | [4] 0.025 | [5] -0.08 | [6] 0.054

CAPNS1 (UniProt P04632)
Sequence of UniProt P04632 (P04632 whole entry, looked up): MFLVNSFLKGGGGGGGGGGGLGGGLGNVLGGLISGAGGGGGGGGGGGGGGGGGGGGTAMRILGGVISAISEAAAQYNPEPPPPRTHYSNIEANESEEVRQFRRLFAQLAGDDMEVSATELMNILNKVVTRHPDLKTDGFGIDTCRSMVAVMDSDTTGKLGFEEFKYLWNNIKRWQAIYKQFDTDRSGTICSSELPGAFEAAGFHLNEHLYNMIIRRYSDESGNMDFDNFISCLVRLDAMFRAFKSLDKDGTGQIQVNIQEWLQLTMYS
inactive: nilotinib -0.007 | [1] 0.027 | dasatinib 0.035 | [2] -0.002 | [3] -0.014 | quisinostat 0.078 | tipifarnib 0.017 | [4] -0.077 | [5] -0.05 | [6] 0.01

CDK11A (UniProt Q9UQ88)
inactive: nilotinib -0.007 | [1] 0.053 | dasatinib -0.016 | [2] 0.085 | [3] -0.001 | quisinostat -0.031 | tipifarnib -0.029 | [4] 0.035 | [5] -0.029 | [6] -0.034

ATAD3B (UniProt Q5T9A4)
inactive: nilotinib -0.017 | [1] 0.019 | dasatinib 0.01 | [2] -0.026 | [3] 0.046 | quisinostat 0.018 | tipifarnib -0.004 | [4] 0.051 | [5] -0.006 | [6] 0.006

CEP76 (UniProt Q8TAP6)
inactive: nilotinib -0.005 | [1] -0.021 | dasatinib -0.002 | [2] -0.021 | [3] -0.005 | tipifarnib 0.006 | [4] -0.01 | [5] -0.015 | [6] -0.02
active: quisinostat -0.241

CARS isoform 3 (UniProt P49589)
Sequence of UniProt P49589 (P49589 whole entry, looked up): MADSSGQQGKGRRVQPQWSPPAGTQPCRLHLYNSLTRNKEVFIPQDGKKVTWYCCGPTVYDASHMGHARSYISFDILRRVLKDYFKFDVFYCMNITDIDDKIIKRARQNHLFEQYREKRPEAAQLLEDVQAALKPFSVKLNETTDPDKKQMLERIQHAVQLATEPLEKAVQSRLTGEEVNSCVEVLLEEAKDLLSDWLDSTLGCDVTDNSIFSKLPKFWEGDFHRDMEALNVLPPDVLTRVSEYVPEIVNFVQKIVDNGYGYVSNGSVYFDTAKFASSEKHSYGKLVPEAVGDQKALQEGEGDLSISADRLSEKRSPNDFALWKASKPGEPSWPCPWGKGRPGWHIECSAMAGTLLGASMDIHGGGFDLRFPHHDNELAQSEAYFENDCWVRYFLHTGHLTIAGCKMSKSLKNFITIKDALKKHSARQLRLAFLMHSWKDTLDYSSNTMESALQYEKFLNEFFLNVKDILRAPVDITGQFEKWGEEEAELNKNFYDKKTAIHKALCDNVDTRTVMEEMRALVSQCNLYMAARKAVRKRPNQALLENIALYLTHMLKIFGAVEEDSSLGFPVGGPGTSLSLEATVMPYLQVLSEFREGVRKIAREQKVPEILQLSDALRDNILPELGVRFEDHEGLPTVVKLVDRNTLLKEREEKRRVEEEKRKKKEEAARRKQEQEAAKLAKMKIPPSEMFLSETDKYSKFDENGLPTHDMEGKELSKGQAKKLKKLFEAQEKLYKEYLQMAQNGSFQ
inactive: nilotinib -0.019 | [1] -0.007 | dasatinib -0.024 | [2] -0.007 | [3] 0.012 | quisinostat 0.048 | tipifarnib 0.007 | [4] 0.004 | [5] 0.001 | [6] -0.01

C12orf45 (UniProt Q8N5I9)
Sequence of UniProt Q8N5I9 (Q8N5I9 whole entry, looked up): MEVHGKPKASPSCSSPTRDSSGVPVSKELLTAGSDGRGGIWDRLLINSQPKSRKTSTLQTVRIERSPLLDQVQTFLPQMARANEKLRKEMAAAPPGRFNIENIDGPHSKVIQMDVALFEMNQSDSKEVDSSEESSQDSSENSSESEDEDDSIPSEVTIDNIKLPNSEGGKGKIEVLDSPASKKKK
inactive: nilotinib -0.026 | [1] -0.003 | dasatinib 0.019 | [2] -0.017 | [3] 0.035 | quisinostat -0.019 | tipifarnib -0.014 | [4] -0.015 | [5] 0 | [6] 0.024

ATG4A (UniProt Q8WYN0)
Sequence of UniProt Q8WYN0 (Q8WYN0 whole entry, looked up): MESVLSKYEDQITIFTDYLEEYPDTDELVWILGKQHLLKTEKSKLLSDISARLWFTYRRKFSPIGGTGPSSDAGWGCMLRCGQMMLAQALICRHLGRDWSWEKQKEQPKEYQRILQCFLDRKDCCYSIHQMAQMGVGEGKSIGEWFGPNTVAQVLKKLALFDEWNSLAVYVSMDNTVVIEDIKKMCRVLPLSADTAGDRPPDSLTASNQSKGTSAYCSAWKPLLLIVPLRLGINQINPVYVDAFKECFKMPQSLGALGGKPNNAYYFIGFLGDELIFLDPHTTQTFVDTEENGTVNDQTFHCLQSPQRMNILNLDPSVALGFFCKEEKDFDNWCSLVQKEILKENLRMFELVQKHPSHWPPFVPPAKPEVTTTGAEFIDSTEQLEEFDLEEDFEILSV
inactive: nilotinib -0.022 | [1] 0.018 | dasatinib -0.064 | [2] 0.037 | [3] -0.038 | quisinostat -0.042 | tipifarnib -0.015 | [4] 0.096 | [5] -0.02 | [6] 0

ATG7 (UniProt O95352)
inactive: nilotinib 0.02 | [1] -0.03 | dasatinib -0.026 | [2] -0.032 | [3] 0.037 | quisinostat -0.039 | tipifarnib 0.03 | [4] 0.058 | [5] 0.01 | [6] -0.02

BPHL (UniProt Q86WA6)
inactive: nilotinib -0.049 | [1] 0.084 | dasatinib 0.008 | [2] -0.043 | [3] 0.055 | quisinostat -0.02 | tipifarnib 0.01 | [4] -0.03 | [5] 0.016 | [6] 0.022

CDK8 (UniProt P49336)
inactive: nilotinib -0.025 | [1] -0.037 | dasatinib -0.054 | [2] 0.119 | [3] -0.032 | quisinostat -0.05 | tipifarnib -0.209 | [4] 0.018 | [5] -0.006 | [6] -0.033

CDC123 (UniProt O75794)
Sequence of UniProt O75794 (O75794 whole entry, looked up): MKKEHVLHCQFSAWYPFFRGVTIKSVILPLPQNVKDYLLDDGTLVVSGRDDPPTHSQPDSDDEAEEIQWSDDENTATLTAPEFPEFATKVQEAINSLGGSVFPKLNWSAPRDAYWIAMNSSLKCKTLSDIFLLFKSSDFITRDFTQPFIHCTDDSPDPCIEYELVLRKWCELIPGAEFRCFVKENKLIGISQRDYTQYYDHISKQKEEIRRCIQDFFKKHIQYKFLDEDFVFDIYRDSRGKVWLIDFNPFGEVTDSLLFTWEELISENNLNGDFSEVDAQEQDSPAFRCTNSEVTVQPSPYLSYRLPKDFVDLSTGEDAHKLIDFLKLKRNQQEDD
inactive: nilotinib 0.026 | [1] -0.011 | dasatinib -0.006 | [2] -0.104 | [3] 0.033 | quisinostat 0.008 | tipifarnib -0.008 | [4] 0.022 | [5] -0.009 | [6] 0.017

BUD23 isoform 3 (UniProt O43709)
inactive: nilotinib -0.003 | [1] -0.008 | dasatinib 0.035 | [2] -0.084 | [3] 0.035 | quisinostat 0.009 | tipifarnib 0.015 | [4] 0.035 | [5] -0.076 | [6] -0.017

ATP5PF isoform 2 (UniProt P18859)
Sequence of UniProt P18859 (P18859 whole entry, looked up): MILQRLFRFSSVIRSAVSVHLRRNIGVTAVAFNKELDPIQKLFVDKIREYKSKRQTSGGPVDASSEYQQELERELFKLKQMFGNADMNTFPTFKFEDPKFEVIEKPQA
inactive: nilotinib 0.059 | [1] 0.046 | dasatinib 0.026 | [2] 0.164 | [3] -0.013 | quisinostat 0.11 | tipifarnib 0.066 | [4] -0.058 | [5] -0.029 | [6] -0.051

CAD (UniProt P27708)
inactive: nilotinib 0.004 | [1] 0.013 | dasatinib -0.094 | [2] -0.001 | [3] 0.038 | quisinostat -0.02 | tipifarnib -0.005 | [4] 0.023 | [5] -0.006 | [6] 0.004

CCNC (UniProt P24863)
Sequence of UniProt P24863 (P24863 whole entry, looked up): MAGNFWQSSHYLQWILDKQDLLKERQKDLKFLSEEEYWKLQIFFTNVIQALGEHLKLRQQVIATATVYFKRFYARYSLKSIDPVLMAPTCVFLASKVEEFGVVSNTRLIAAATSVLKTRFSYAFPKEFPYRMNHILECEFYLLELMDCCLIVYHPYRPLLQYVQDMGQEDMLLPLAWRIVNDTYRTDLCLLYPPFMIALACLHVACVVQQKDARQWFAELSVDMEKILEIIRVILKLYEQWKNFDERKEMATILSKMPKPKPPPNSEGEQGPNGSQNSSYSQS
inactive: nilotinib 0.013 | [1] 0.035 | dasatinib 0.04 | [2] 0.202 | [3] -0.017 | quisinostat 0 | tipifarnib -0.049 | [4] 0.048 | [5] -0.007 | [6] -0.029

ATE1 isoform 2 (UniProt O95260)
inactive: nilotinib -0.099 | [1] -0.006 | dasatinib 0.069 | [2] -0.032 | [3] 0.017 | quisinostat -0.014 | tipifarnib 0.025 | [4] 0.034 | [5] -0.002 | [6] 0.014

BLM (UniProt P54132)
inactive: nilotinib -0.002 | [1] 0.014 | dasatinib -0.013 | [2] 0 | [3] 0.048 | quisinostat 0.109 | tipifarnib 0.041 | [4] -0.013 | [5] -0.025 | [6] 0.018

ATP9B (UniProt O43861)
inactive: nilotinib 0.05 | [1] 0.164 | dasatinib -0.04 | [2] -0.069 | [3] -0.049 | quisinostat 0.009 | tipifarnib -0.08 | [4] -0.021 | [5] 0.107 | [6] 0.064

From the supplement of paper PMC10849652
